The panel holds about 79,000 compounds, 15% with a hit somewhere; the sample as a whole holds those more often. Active and inactive are the calls of the source. Rule as the data show it: active = growth inhibition above about 70%; inactive = the rest.
Key:
[1] = NCI Yeast Anticancer Drug Screen. Data for the rad52 strain (AID 147);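 also: 0% = growth of vehicle-treated control cultures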; conditions: S. cerevisiae rad52 mutant growth inhibition, active compounds read high
Procedure, shortened: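 Genetically altered yeast (DNA damage repair defect) treated with compound; inhibition calculated relative to vehicle.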

[2] = NCI Yeast Anticancer Drug Screen. Data for the wt1 strain (AID 149);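 also: 0% = growth of vehicle-treated wt1 cultures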; conditions: S. cerevisiae wt1 strain (SPY 50644) growth inhibition, active compounds read high
Procedure, shortened: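 Each compound is tested on wt1 yeast and the loss of growth versus vehicle gives the inhibition value.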

[3] = NCI Yeast Anticancer Drug Screen. Data for the rad50EPP+ strain (AID 151);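 also: 0% = growth of vehicle-treated control cultures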; conditions: S. cerevisiae rad50 mutant strain, active compounds read high
Procedure, shortened: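 Strain rad50EPP+; compound exposure; % growth inhibition vs vehicle.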

[4] = NCI Yeast Anticancer Drug Screen. Data for the rad50 strain (AID 155);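 also: 0% = growth of vehicle-only cultures of the same strain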; conditions: S. cerevisiae rad50 strain growth inhibition, active compounds read high
Procedure, shortened: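 Vehicle-treated cultures provide the reference for the growth inhibition reported for compound-exposed, repair-deficient yeast.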

[5] = NCI Yeast Anticancer Drug Screen. Data for the mec2-1 strain (AID 157); conditions: S. cerevisiae mec2-1 strain, active compounds read high
Procedure, shortened: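 Cells of the genetically defined mec2-1 yeast strain are incubated with test compound. Inhibition of growth is calculated against vehicle-treated controls.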

[6] = NCI Yeast Anticancer Drug Screen. Data for the rad14 strain (AID 159);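 also: 0% = growth of vehicle-treated control cultures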; conditions: S. cerevisiae rad14 strain growth inhibition, active compounds read high
Procedure, shortened: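 Inhibition of growth is reported for a repair-deficient yeast mutant following compound treatment, calculated relative to cultures that received vehicle.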

[7] = NCI Yeast Anticancer Drug Screen. Data for the sgs1 mgt1 strain (AID 161);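 also: 0% = growth of cultures given vehicle only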; conditions: S. cerevisiae sgs1 mgt1 strain, active compounds read high
Procedure, shortened: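 Genetically altered yeast, compound exposure, growth inhibition relative to vehicle.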

[8] = NCI Yeast Anticancer Drug Screen. Data for the cln2 rad14 strain (AID 165);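 also: 0% = growth equal to vehicle treated cultures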; conditions: S. cerevisiae cln2 rad14 strain, active compounds read high
Procedure, shortened: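 The screen exposed genetically defined yeast (cln2 rad14) to test compounds and scored growth inhibition relative to vehicle-treated controls.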

[9] = NCI Yeast Anticancer Drug Screen. Data for the bub3 strain (AID 167); conditions: S. cerevisiae bub3 mutant strain, active compounds read high
Procedure, shortened: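 Mutant yeast screening strain plus compound; vehicle-treated cultures serve as the 0% inhibition reference.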

[10] = NCI Yeast Anticancer Drug Screen. Data for the wt2 strain (AID 169); conditions: S. cerevisiae wt2 strain growth inhibition, active compounds read high
Procedure, shortened: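 Steps: yeast strain treated with compound; growth recorded; inhibition calculated relative to cultures given vehicle alone.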

[11] = NCI Yeast Anticancer Drug Screen. Data for the mlh1 strain (AID 171);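 also: 0% = growth of vehicle-treated control cultures of the same strain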; conditions: S. cerevisiae mlh1 strain growth inhibition, active compounds read high
Procedure, shortened: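 Yeast screen: mutant strain plus compound, growth scored against vehicle control wells.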

[12] = NCI Yeast Anticancer Drug Screen. Data for the sgs1 strain (AID 173);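 also: 0% = growth of vehicle-only control cultures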; conditions: S. cerevisiae sgs1 mutant, active compounds read high
Procedure, shortened: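 Inhibition of yeast growth served as the measure. The mutant strain was treated with each compound, and growth was normalised to cultures receiving vehicle alone.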

[13] = NCI Yeast Anticancer Drug Screen. Data for the mlh1 rad18 strain (AID 175); conditions: S. cerevisiae mlh1 rad18 strain growth inhibition, active compounds read high
Procedure, shortened: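 Compound-treated yeast growth, normalised to vehicle controls. Strain bears defined DNA repair mutations.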

[14] = NCI Yeast Anticancer Drug Screen. Data for the rad18 strain (AID 177); conditions: S. cerevisiae rad18 mutant growth inhibition, active compounds read high
Procedure, shortened: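 Inhibition values reflect reduced yeast growth compared with vehicle-treated controls, using a strain engineered with a DNA damage repair defect.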

[15] = at 5.0 µM (retest, dose inferred, filed as 0.5)
[16] = at 50.0 µM (retest, dose inferred, filed as 5.0)

Measured: growth inhibition

On1cnc(=S)c2[nH]cnc21
inactive: [1]; at 1.2 µM -28% | [1]; at 3.7 µM -27% | [1]; at 11.0 µM -29% | [1]; at 33.0 µM -26% | [1]; at 100.0 µM -35% | [2]; at 1.2 µM -31% | [2]; at 3.7 µM -33% | [2]; at 11.0 µM -30% | [2]; at 33.0 µM -39% | [2]; at 100.0 µM -42% | [3]; at 1.2 µM -23% | [3]; at 3.7 µM -39% | [3]; at 11.0 µM -11% | [3]; at 33.0 µM -37% | [3]; at 100.0 µM -41% | [4]; at 1.2 µM -63% | [4]; at 3.7 µM -33% | [4]; [15] 24% | [4]; at 11.0 µM -65% | [4]; at 33.0 µM -62% | [4]; at 50.0 µM -7.05% | [4]; at 100.0 µM -55% | [5]; at 1.2 µM 31% | [5]; at 3.7 µM 9% | [5]; [15] 15% | [5]; at 11.0 µM 11% | [5]; at 33.0 µM -2% | [5]; at 50.0 µM 1.85% | [5]; at 100.0 µM -1% | [6]; at 1.2 µM -32% | [6]; at 3.7 µM -26% | [6]; at 11.0 µM -34% | [6]; at 33.0 µM -28% | [6]; at 100.0 µM -14% | [7]; [15] 36% | [7]; at 50.0 µM 9.3% | [8]; [15] 13% | [8]; at 50.0 µM 1.85% | [9]; at 1.2 µM -29% | [9]; at 3.7 µM -6% | [9]; [15] 17% | [9]; at 11.0 µM -17% | [9]; at 33.0 µM -3% | [9]; at 50.0 µM -6.65% | [9]; at 100.0 µM -8% | [10]; at 1.2 µM 2% | [10]; at 3.7 µM -6% | [10]; at 11.0 µM -11% | [10]; at 33.0 µM -4% | [10]; at 100.0 µM -19% | [11]; at 1.2 µM -6% | [11]; at 3.7 µM -14% | [11]; at 11.0 µM -28% | [11]; at 33.0 µM -29% | [11]; at 100.0 µM -37% | [12]; at 1.2 µM -22% | [12]; at 3.7 µM -26% | [12]; at 11.0 µM -16% | [12]; at 33.0 µM -44% | [12]; at 100.0 µM -32% | [13]; [15] 60% | [13]; at 50.0 µM 7.7% | [14]; at 1.2 µM -40% | [14]; at 3.7 µM -33% | [14]; at 11.0 µM -55% | [14]; at 33.0 µM -61% | [14]; at 100.0 µM -67%
active: [4]; [16] 74% | [5]; [16] 99% | [7]; [16] 100% | [8]; [16] 97% | [9]; [16] 99% | [13]; [16] 98%

Source: PubChem BioAssay (NCI)
